From PubChem BioAssay (NCATS)
Inconclusive results are not listed. Calls of active or inactive are those of the source. Unless noted, the call rests on the fitted dose curve; in most records, active means well fitted curve in the direction sought with a large enough effect; inconclusive means small, poorly fitted or top-dose-only effect, or another doubt; inactive means no such curve, though single readings can be large; an effect the other way counts as inactive or inconclusive.

System: not listed separately
Test: Nrf2 qHTS screen for inhibitors: Validation (AID 493153; active means well fitted inhibition curve with a large enough effect in the main read-out, with a control signal flat, not every such curve was filed as active; on activity change, negative = inhibition: % of control where 0% means no effect)
Details: A549 ARE-Fluc reporter, 18-24 h; viability change: measured here: cytotoxicity max response; luciferase luminescence, at 46.1 µM (top of the series); activity change, negative = inhibition: at the top concentration
In short: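 A549 cells carrying an ARE-driven firefly luciferase reporter, in 5% FBS OPTI-MEM, were treated with compounds in concentration-response for 18-24 h at 37°C. Viability was read by CellTiter-Fluor fluorescence, then Nrf2 activity by luciferase luminescence.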
In the case of `C[N+](C)(C)CC(=O)O`, the “activity change, negative = inhibition” value is reported as -13.5% (inactive) and the viability change is reported as 8.76%. In the case of `CC(=O)O[C@]1(C(C)=O)CC[C@H]2[C@@H]3C=C(Cl)C4=CC(=O)[C@@H]5C[C@@H]5[C@]4(C)[C@H]3CC[C@@]21C`, the “activity change, negative = inhibition” value is reported as -8.66% (inactive) and the viability change is reported as 2.19%. For `CCCCCN(C)CCC(O)(P(=O)(O)O)P(=O)(O)O`, the “activity change, negative = inhibition” value was 6.83% (inactive) and the viability change was -4.22%. In the case of `O=C(NCCN1CCOCC1)c1ccc(Cl)cc1`, the “activity change, negative = inhibition” value is reported as 1.22% (inactive) and the viability change is reported as -1.31%.

System: not listed separately
Test: qHTS for Inhibitors of Cell Surface uPA Generation: Validation Assay (AID 493164);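 further: RAW 264.7 macrophage cells exposed to compound for 18 h; 0% is about no effect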
Details: mouse cells, plasminogen activation; series mostly up to 38.3 µM; activity change: at the top concentration
In short: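 RAW 264.7, 4000 cells/well, o/n plating; cpd 7-pt 1:5 dilution 2.45 nM–38.3 uM final; 18 h, 37 C/5% CO2; ATP-Lite, 5 s luminescence exposure.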
In the case of `C[N+](C)(C)CC(=O)O`, the “activity change” value is reported as -0.0097% (inactive). With `CC1(C)CCC2=C(O1)c1ccccc1C(=O)C2=O` the “activity change” value was 1.5% (inactive). With `CC(=O)O[C@]1(C(C)=O)CC[C@H]2[C@@H]3C=C(Cl)C4=CC(=O)[C@@H]5C[C@@H]5[C@]4(C)[C@H]3CC[C@@]21C` the “activity change” value was -0.182% (inactive). With `CCn1cc(C(=O)O)c(=O)c2ccc(C)nc21` the “activity change” value was -0.647% (inactive). For `CCCCCN(C)CCC(O)(P(=O)(O)O)P(=O)(O)O`, the “activity change” value was -0.915% (inactive). In the case of `O=C(NCCN1CCOCC1)c1ccc(Cl)cc1`, the “activity change” value is reported as 0.0573% (inactive). With `CC1=C(/C=C/C(C)=C/C=C/C(C)=C/C(=O)Nc2ccc(O)cc2)C(C)(C)CCC1` the “activity change” value was 1.47% (inactive). With `O=C(O)CCc1nc(-c2ccccc2)c(-c2ccccc2)o1` the “activity change” value was 0.326% (inactive). For `COc1ccc(Cc2nccc3cc(OC)c(OC)cc23)cc1OC`, the “activity change” value was 0.584% (inactive). With `Clc1ccc(C(c2ccc(Cl)cc2)n2cc[n+](CC(OCc3ccc(Cl)cc3Cl)c3ccc(Cl)cc3Cl)c2)cc1` (stereo not drawn) the “activity change” value was 1.23% (inactive).

Target: Peptidyl-prolyl cis-trans isomerase NIMA-interacting 1 (Homo sapiens) (UniProt Q13526)
Sequence (Q13526 whole entry, looked up): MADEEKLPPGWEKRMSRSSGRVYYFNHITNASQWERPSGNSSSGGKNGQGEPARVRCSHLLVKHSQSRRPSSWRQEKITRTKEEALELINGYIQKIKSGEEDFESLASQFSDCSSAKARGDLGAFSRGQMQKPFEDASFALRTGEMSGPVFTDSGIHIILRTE
Test: qHTS Validation Assay to Find Inhibitors of Pin1 (AID 504536; active means well fitted inhibition curve with a large enough effect in the polarisation, with a control signal flat, not every such curve was filed as active; the % refers to the polarisation;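 further: 0% = full Pin1 enzyme wells and -100% = no-enzyme wells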)
Details: Pin1 fluorescence polarization peptide binding assay; series mostly up to 57.5 µM; activity, negative = inhibition: at the top concentration
In short: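 Fluorescence polarization competition: compounds (titration) displace HiFluor-488-labeled Pin1-1b peptide from Pin1 (0.3 uM final) in pH 7.5 HEPES buffer with DTT, 10 min at room temperature; %Activity normalized to no-enzyme wells, curves fitted.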
For `C[N+](C)(C)CC(=O)O`, the “activity, negative = inhibition” value was -7.37% (inactive). With `CC(=O)O[C@]1(C(C)=O)CC[C@H]2[C@@H]3C=C(Cl)C4=CC(=O)[C@@H]5C[C@@H]5[C@]4(C)[C@H]3CC[C@@]21C` the “activity, negative = inhibition” value was 0.691% (inactive). With `CCn1cc(C(=O)O)c(=O)c2ccc(C)nc21` the “activity, negative = inhibition” value was -3.83% (inactive). For `CCCCCN(C)CCC(O)(P(=O)(O)O)P(=O)(O)O`, the “activity, negative = inhibition” value was -5.3% (inactive). With `O=C(NCCN1CCOCC1)c1ccc(Cl)cc1` the “activity, negative = inhibition” value was 1.13% (inactive). For `CC1=C(/C=C/C(C)=C/C=C/C(C)=C/C(=O)Nc2ccc(O)cc2)C(C)(C)CCC1`, the “activity, negative = inhibition” value was 12.9% (inactive). For `O=C(O)CCc1nc(-c2ccccc2)c(-c2ccccc2)o1`, the “activity, negative = inhibition” value was -2.71% (inactive). In the case of `COc1ccc(Cc2nccc3cc(OC)c(OC)cc23)cc1OC`, the “activity, negative = inhibition” value is reported as 0.86% (inactive). With `Clc1ccc(C(c2ccc(Cl)cc2)n2cc[n+](CC(OCc3ccc(Cl)cc3Cl)c3ccc(Cl)cc3Cl)c2)cc1` (stereo not drawn) the “activity, negative = inhibition” value was 3.59% (inactive).

Target: Phosphoglycerate kinase, glycosomal (Trypanosoma brucei brucei) (UniProt P07378)
Sequence (P07378 whole entry, looked up): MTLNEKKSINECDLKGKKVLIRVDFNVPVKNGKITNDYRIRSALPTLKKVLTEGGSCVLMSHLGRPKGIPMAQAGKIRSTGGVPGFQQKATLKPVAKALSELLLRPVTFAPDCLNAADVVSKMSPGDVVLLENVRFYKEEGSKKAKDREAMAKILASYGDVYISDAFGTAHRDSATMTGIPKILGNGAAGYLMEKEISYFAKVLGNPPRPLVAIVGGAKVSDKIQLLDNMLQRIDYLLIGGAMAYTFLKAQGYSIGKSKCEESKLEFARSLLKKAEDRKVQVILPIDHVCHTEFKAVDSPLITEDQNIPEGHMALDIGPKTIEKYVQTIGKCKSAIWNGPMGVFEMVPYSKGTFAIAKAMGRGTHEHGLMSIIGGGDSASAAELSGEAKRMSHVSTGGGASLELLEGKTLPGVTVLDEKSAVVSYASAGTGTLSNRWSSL
Test: qHTS Validation Assay to Find Inhibitors of Phosphoglycerate Kinase (AID 504547);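 further: control wells lack PGK and mark full inhibition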
Details: enzymatic PGK inhibition, coupled luminescence read-out; series mostly up to 57.5 µM; activity, negative = inhibition: at the top concentration
In short: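 Substrate/PGK mix plus compound; reaction started with GAPDH (100nM final) to form 1,3-BPG; 60 min RT; Kinase-Glo Plus 10 min; luminescence. TEA 100mM pH 7.6, MgCl2 5mM, Tween-20 0.01%.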
With `C[N+](C)(C)CC(=O)O` the “activity, negative = inhibition” value was 1.09% (inactive). In the case of `CC(=O)O[C@]1(C(C)=O)CC[C@H]2[C@@H]3C=C(Cl)C4=CC(=O)[C@@H]5C[C@@H]5[C@]4(C)[C@H]3CC[C@@]21C`, the “activity, negative = inhibition” value is reported as 3.07% (inactive). In the case of `CCn1cc(C(=O)O)c(=O)c2ccc(C)nc21`, the “activity, negative = inhibition” value is reported as 12% (inactive). With `CCCCCN(C)CCC(O)(P(=O)(O)O)P(=O)(O)O` the “activity, negative = inhibition” value was -2.98% (inactive). With `O=C(NCCN1CCOCC1)c1ccc(Cl)cc1` the “activity, negative = inhibition” value was 3.62% (inactive). For `CC1=C(/C=C/C(C)=C/C=C/C(C)=C/C(=O)Nc2ccc(O)cc2)C(C)(C)CCC1`, the “activity, negative = inhibition” value was 7.26% (inactive). For `O=C(O)CCc1nc(-c2ccccc2)c(-c2ccccc2)o1`, the “activity, negative = inhibition” value was 5.99% (inactive). With `COc1ccc(Cc2nccc3cc(OC)c(OC)cc23)cc1OC` the “activity, negative = inhibition” value was 7.6% (inactive). For `Clc1ccc(C(c2ccc(Cl)cc2)n2cc[n+](CC(OCc3ccc(Cl)cc3Cl)c3ccc(Cl)cc3Cl)c2)cc1` (stereo not drawn), the “activity, negative = inhibition” value was 9.05% (inactive).

Target: Ubiquitin carboxyl-terminal hydrolase 1 (Homo sapiens) (UniProt O94782)
Sequence (O94782 whole entry, looked up): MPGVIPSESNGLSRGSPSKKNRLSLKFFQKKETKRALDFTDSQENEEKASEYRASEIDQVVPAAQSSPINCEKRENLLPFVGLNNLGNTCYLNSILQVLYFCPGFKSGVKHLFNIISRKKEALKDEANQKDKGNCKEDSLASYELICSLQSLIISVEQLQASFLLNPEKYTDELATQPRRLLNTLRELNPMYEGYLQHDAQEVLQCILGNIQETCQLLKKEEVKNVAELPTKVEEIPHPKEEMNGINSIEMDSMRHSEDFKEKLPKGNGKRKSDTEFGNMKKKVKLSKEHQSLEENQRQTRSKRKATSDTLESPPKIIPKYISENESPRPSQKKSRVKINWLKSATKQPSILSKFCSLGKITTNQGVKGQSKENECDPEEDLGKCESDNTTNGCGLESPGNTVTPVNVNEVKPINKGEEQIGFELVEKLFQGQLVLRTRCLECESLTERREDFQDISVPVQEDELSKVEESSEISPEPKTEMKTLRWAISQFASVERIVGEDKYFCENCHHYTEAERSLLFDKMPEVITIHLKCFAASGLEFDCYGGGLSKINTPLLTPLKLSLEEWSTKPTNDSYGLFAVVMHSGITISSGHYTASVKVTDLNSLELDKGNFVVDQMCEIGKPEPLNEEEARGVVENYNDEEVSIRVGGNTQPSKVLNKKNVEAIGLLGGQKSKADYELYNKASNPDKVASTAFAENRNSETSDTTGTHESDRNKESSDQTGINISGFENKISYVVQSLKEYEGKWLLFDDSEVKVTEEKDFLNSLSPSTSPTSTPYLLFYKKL
Test: Inhibitors of USP1/UAF1: Pilot qHTS (AID 504865); further: nearly all actives have a fitted effect of over 35% in size; further: potency means the concentration at half of the fitted maximal effect;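 on activity change, negative = inhibition: rhodamine fluorescence freed from ubiquitin-rhodamine substrate followed over time; top concentration of the series differs between compounds; on the % scale 0 is the no-effect control and ±100 the full control effect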
Details: purified USP1/UAF1, Ub-rhodamine cleavage fluorescence; series mostly up to 114 µM; activity change, negative = inhibition: at the top concentration
In short: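 1nM USP1/UAF1 + cpd, 15 min RT; start w/ Ub-Rho 150nM final; kinetic FL 480/540 nm, 6 reads q60 s. Buffer 50mM HEPES pH 7.8, 0.5mM EDTA, 1mM TCEP, 0.01% Tween-20, 0.1 mg/ml BSA.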
For `Cc1cnc(C(=O)O)c[n+]1[O-]`, the “activity change, negative = inhibition” value was -3.24% (inactive). In the case of `COc1ccc(C2Sc3ccccc3N(CCN(C)C)C(=O)C2OC(C)=O)cc1` (stereo not drawn), the “activity change, negative = inhibition” value is reported as -8.78% (inactive). In the case of `CC1(C)CCC2=C(O1)c1ccccc1C(=O)C2=O`, the Potency is reported as 5.01 µM (active). With `CC(=O)O[C@]1(C(C)=O)CC[C@H]2[C@@H]3C=C(Cl)C4=CC(=O)[C@@H]5C[C@@H]5[C@]4(C)[C@H]3CC[C@@]21C` the Potency was “inactive”. With `CCn1cc(C(=O)O)c(=O)c2ccc(C)nc21` the Potency was “inactive”. In the case of `CCCCCN(C)CCC(O)(P(=O)(O)O)P(=O)(O)O`, the Potency is reported as “inactive”. For `O=C(O)c1cc(-c2ccccc2)nc2ccccc12`, the “activity change, negative = inhibition” value was -8.07% (inactive). With `O=C(NCCN1CCOCC1)c1ccc(Cl)cc1` the Potency was “inactive”. For `COc1ccc2c3c1OC1C[C@@H](O)C=C[C@@]31CCN(C)C2` (stereo partly drawn), the Potency was “inactive”. For `CC(C)[C@H](CO)Nc1nc(Nc2ccc(C(=O)O)c(Cl)c2)c2ncn(C(C)C)c2n1`, the “activity change, negative = inhibition” value was -10.3% (inactive). For `CC1=C(/C=C/C(C)=C/C=C/C(C)=C/C(=O)Nc2ccc(O)cc2)C(C)(C)CCC1`, the “activity change, negative = inhibition” value was -17% (inactive). For `COCCCCC(=NOCCN)c1ccc(C(F)(F)F)cc1`, the Potency was “inactive”. With `COc1cc2ncnc(Nc3ccc(F)c(Cl)c3)c2cc1OCCCN1CCOCC1` the “activity change, negative = inhibition” value was -10.7% (inactive). In the case of `O=C(O)CCc1nc(-c2ccccc2)c(-c2ccccc2)o1`, the Potency is reported as “inactive”. In the case of `C[C@@H](O)[C@H]1C(=O)N2C(C(=O)O)=C(S[C@@H]3CN[C@H](C(=O)N(C)C)C3)[C@H](C)[C@H]12`, the “activity change, negative = inhibition” value is reported as -13.9% [at 54.9 µM] (inactive). With `Nc1ncnc2c1ncn2[C@@H]1O[C@@H](CO)[C@H](O)[C@H]1O` the “activity change, negative = inhibition” value was -2.54% [at 54.9 µM] (inactive). With `O=c1cc(-c2ccccc2)oc2cc(O)cc(O)c12` the “activity change, negative = inhibition” value was 5.48% [at 54.9 µM] (inactive). With `O=c1[nH]cnc2c1ncn2[C@H]1CC[C@@H](CO)O1` the “activity change, negative = inhibition” value was -3.85% (inactive). For `CC1(C)O[C@H]2C[C@@H]3[C@H]4CCC5=CC(=O)C=C[C@]5(C)[C@@]4(F)[C@@H](O)C[C@]3(C)[C@]2(C(=O)CO)O1`, the “activity change, negative = inhibition” value was 0.223% (inactive). In the case of `O=C(O)c1c(Cl)c(Cl)c(Cl)c(Cl)c1-c1c2cc(I)c(=O)c(I)c-2oc2c(I)c(O)c(I)cc12`, the Potency is reported as 20 µM (active). With `CCOC(=O)O[C@]1(C(=O)OCCl)CC[C@@H]2[C@H]3CCC4=CC(=O)C=C[C@]4(C)[C@@H]3[C@@H](O)C[C@@]21C` the “activity change, negative = inhibition” value was -1.74% (inactive). With `O=C(O)Cc1cccc2ccccc12` the “activity change, negative = inhibition” value was -5.68% (inactive).
